Read-out in assay [1]: C-C motif chemokine 2 (Homo sapiens) (UniProt P13500)
Put plainly: BSK_KF3CT_MCP1: BioMAP Diversity Plus: KF3CT Assay for Monocyte Chemoattractant Protein 1 (MCP1/CCL2) Biomarker Activity (AID 2283073). To be noted: primary human keratinocytes with fibroblasts; actives raise or lower the signal. The essentials:
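Human keratinocyte plus foreskin fibroblast primary co-culture exposed to chemical for 24 h. MCP-1 levels measured by ELISA. Bidirectional curve fitting relative to DMSO negative control as baseline.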

Read-out in assay [2]: Matrix Metallopeptidase 9 (MMP9), MMP9 (gene 4318)
Put plainly: BSK_KF3CT_MMP9: BioMAP Diversity Plus: KF3CT Assay for Matrix Metallopeptidase 9 (MMP9) Biomarker Activity (AID 2283074). The conditions noted are these: primary human keratinocytes with fibroblasts; actives raise or lower the signal. A digest of the protocol:
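Values come from bidirectional fitting relative to DMSO of MMP-9 levels, which were measured by ELISA. Measurements were taken 24 h after chemical dosing of a keratinocyte and foreskin fibroblast co-culture.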

Read-out in assay [3]: urokinase plasminogen activator (uPA), PLAU (gene 5328)
Put plainly: BSK_KF3CT_uPA: BioMAP Diversity Plus: KF3CT Assay for urokinase plasminogen activator (uPA) Biomarker Activity (AID 2283075). To be noted: primary human keratinocytes with fibroblasts; actives raise or lower the signal. The essentials: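 Values derive from bidirectional fitting against DMSO controls. Keratinocyte/foreskin fibroblast co-cultures received chemical; 24 h later uPA was detected by ELISA, with SRB total-protein staining in parallel wells for overt cytotoxicity.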

Read-out in assay [4]: CD40, CD40 (gene 958)
Put plainly: BSK_LPS_CD40: BioMAP Diversity Plus: LPS Assay for CD40 Biomarker Activity (AID 2283076). To be noted: primary human HUVEC with PBMC; actives raise or lower the signal. The essentials:
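Primary human umbilical vein endothelial cells co-cultured with peripheral blood mononuclear cells, LPS-stimulated, were dosed with chemical and read 24 h later. CD40 levels were measured by ELISA and fitted bidirectionally against DMSO as negative control and baseline.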

Read-out in assay [5]: E-selectin (Homo sapiens) (UniProt P16581)
The experiment in a line: BSK_LPS_Eselectin: BioMAP Diversity Plus: LPS Assay for Eselectin Biomarker Activity (AID 2283077). To be noted: primary human HUVEC with PBMC; actives raise or lower the signal. A digest of the protocol:
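Human umbilical vein endothelial cells co-cultured with peripheral blood mononuclear cells under LPS stimulation; E-selectin measured by ELISA 24 h after chemical dosing. Activity fitted bidirectionally against DMSO as negative control and baseline.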

Read-out in assay [6]: Interleukin-8 (IL8), CXCL8 (gene 3576)
The experiment in a line: BSK_LPS_IL8: BioMAP Diversity Plus: LPS Assay for Interleukin-8 (IL8) Biomarker Activity (AID 2283078). The conditions noted are these: primary human HUVEC with PBMC; actives raise or lower the signal. A digest of the protocol: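 Human umbilical vein endothelial cells co-cultured with PBMC were stimulated with LPS; IL-8 levels were measured by ELISA 24 h after chemical dosing. Activity was fitted bidirectionally against DMSO as negative control and baseline.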

Assay [7] can be described thus: BSK_LPS_SRB: Viability Assessment in the BioMAP Diversity Plus: LPS Assay (AID 2283079).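 Further: total protein by sulforhodamine B absorbance as a cytotoxicity measure; measured one day after compound addition; fitted in both directions against DMSO so loss or gain of signal counts.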 To be noted: primary human HUVEC with PBMC. The essentials: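 Human umbilical vein endothelial cells co-cultured with PBMC (LPS system) were dosed for 24 h. Total protein was stained with 0.1% sulforhodamine B after 10% TCA fixation, read at 560 nm, and fitted bidirectionally against DMSO baseline.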

Read-out in assay [8]: Interleukin-1 alpha (IL1a), IL1A (gene 3552)
Put plainly: BSK_LPS_IL1a: BioMAP Diversity Plus: LPS Assay for Interleukin-1 alpha (IL1a) Biomarker Activity (AID 2283080). To be noted: primary human HUVEC with PBMC; actives raise or lower the signal. The essentials: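 Human umbilical vein endothelial cells co-cultured with peripheral blood mononuclear cells were LPS-stimulated and exposed to test chemicals for 24 h. IL-1 alpha was quantified by ELISA, with bidirectional curve fitting against DMSO as the negative control and baseline.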

Read-out in assay [9]: Monocyte Chemoattractant Protein-1 (MCP1), CCL2 (gene 6347)
Put plainly: BSK_LPS_MCP1: BioMAP Diversity Plus: LPS Assay for Monocyte Chemoattractant Protein-1 (MCP1) Biomarker Activity (AID 2283081). The conditions noted are these: primary human HUVEC with PBMC; actives raise or lower the signal. The essentials:
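HUVEC plus PBMC co-culture (human primary cells, LPS system) exposed to test chemical for 24 h; MCP-1 measured by ELISA. Bidirectional curve fitting against DMSO baseline; parallel SRB total-protein staining flags overt cytotoxicity.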

Assay [10] in a line: BSK_LPS_PGE2: BioMAP Diversity Plus: LPS Assay for Prostaglandin E2 (PGE2) Biomarker Activity (AID 2283082). The conditions noted are these: primary human HUVEC with PBMC; actives raise or lower the signal. A digest of the protocol: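 PGE2 release measured by ELISA in an LPS-activated co-culture of human umbilical vein endothelial cells and peripheral blood mononuclear cells, read at 24 h post-dosing. DMSO served as baseline for bidirectional curve fitting.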

Read-out in assay [11]: Macrophage colony-stimulating factor (MCSF), CSF1 (gene 1435)
Put plainly: BSK_LPS_MCSF: BioMAP Diversity Plus: LPS Assay for Macrophage colony-stimulating factor (MCSF) Biomarker Activity (AID 2283083). To be noted: primary human HUVEC with PBMC; actives raise or lower the signal. A digest of the protocol:
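Human umbilical vein endothelial cells co-cultured with peripheral blood mononuclear cells were exposed to compound for 24 h. M-CSF levels were measured by ELISA, and bidirectional curve fitting used DMSO as the negative control and baseline.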

Read-out in assay [12]: Tissue Factor, F3 (gene 2152)
The experiment in a line: BSK_LPS_TissueFactor: BioMAP Diversity Plus: LPS Assay for Tissue Factor Biomarker Activity (AID 2283084). The conditions noted are these: primary human HUVEC with PBMC; actives raise or lower the signal. A digest of the protocol:
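Human umbilical vein endothelial cells co-cultured with peripheral blood mononuclear cells were dosed and stimulated with LPS. Cell-surface CD142 was quantified by ELISA at 24 h. Activity was fitted bidirectionally against DMSO baseline.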

Read-out in assay [13]: Tumor necrosis factor (Homo sapiens) (UniProt P01375)
Put plainly: BSK_LPS_TNFa: BioMAP Diversity Plus: LPS Assay for Tumour Necrosis Factor alpha (TNFa) Biomarker Activity (AID 2283085).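 On AC50: TNFa protein level quantified by ELISA in the co-culture.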 The conditions noted are these: primary human HUVEC with PBMC; actives raise or lower the signal. A digest of the protocol:
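TNFa was quantified by ELISA in LPS-activated co-cultures of human endothelial cells and PBMC, 24 h post-dosing. Both increases and decreases versus DMSO were fitted.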

Read-out in assay [14]: Vascular cell adhesion molecule 1 (VCAM1), VCAM1 (gene 7412)
Put plainly: BSK_LPS_VCAM1: BioMAP Diversity Plus: LPS Assay for Vascular cell adhesion molecule 1 (VCAM1) Biomarker Activity (AID 2283086). To be noted: primary human HUVEC with PBMC; actives raise or lower the signal. The essentials:
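VCAM-1 quantified by ELISA in an LPS-activated co-culture of human endothelial cells and peripheral blood mononuclear cells, read 24 h post-treatment. Fitted in both directions versus DMSO; parallel SRB staining flags overt cytotoxicity.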

Read-out in a further assay: CD38, CD38 (gene 952)
The experiment in a line: BSK_SAg_CD38: BioMAP Diversity Plus: SAg Assay for CD38 Biomarker Activity (AID 2283087). The conditions noted are these: primary human HUVEC with PBMC; actives raise or lower the signal. The essentials:
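CD38 quantified by ELISA (fluorescence) in a superantigen-activated endothelial cell–PBMC co-culture at 24 h post-dose. Activity fitted in both directions relative to DMSO; parallel SRB and Alamar Blue cytotoxicity read-outs.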

Read-out in assay [15]: CD40, CD40 (gene 958)
The experiment in a line: BSK_SAg_CD40: BioMAP Diversity Plus: SAg Assay for CD40 Biomarker Activity (AID 2283088). To be noted: primary human HUVEC with PBMC; actives raise or lower the signal. The essentials:
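Human umbilical vein endothelial cells co-cultured with PBMC; CD40 levels measured by ELISA with fluorescence read-out 24 h after chemical dosing. Gain or loss of signal fitted bidirectionally against DMSO baseline.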

Read-out in a further assay: CD69, CD69 (gene 969)
Put plainly: BSK_SAg_CD69: BioMAP Diversity Plus: SAg Assay for CD69 Biomarker Activity (AID 2283089).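 On AC50: cell surface CD69 protein quantified by ELISA with fluorescence detection.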 The conditions noted are these: primary human HUVEC with PBMC; actives raise or lower the signal. The essentials: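 HUVEC co-cultured with PBMC were dosed with chemical, and CD69 was measured by ELISA with fluorescence read-out 24 h later. Bidirectional curve fitting used DMSO as negative control and activity baseline.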

Read-out in assay [16]: Monocyte Chemoattractant Protein-1 (MCP1), CCL2 (gene 6347)
The experiment in a line: BSK_SAg_MCP1: BioMAP Diversity Plus: SAg Assay for Monocyte Chemoattractant Protein-1 (MCP1) Biomarker Activity (AID 2283090). To be noted: primary human HUVEC with PBMC; actives raise or lower the signal. The essentials:
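Values derive from bidirectional fitting of ELISA-measured MCP1 against DMSO controls. Readings were taken 24 h after dosing human vascular endothelial cells co-cultured with peripheral blood mononuclear cells under superantigen stimulation.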

Read-out in assay [17]: E-selectin (Homo sapiens) (UniProt P16581)
The experiment in a line: BSK_SAg_Eselectin: BioMAP Diversity Plus: SAg Assay for Eselectin Biomarker Activity (AID 2283091). The conditions noted are these: primary human HUVEC with PBMC; actives raise or lower the signal. The essentials:
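HUVEC co-cultured with PBMC, compound dosed then read at 24 h; E-selectin measured by ELISA. Activity fitted bidirectionally against DMSO as negative control and baseline.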

Usually AC50 stands for the midpoint of the concentration-response curve, whichever way the signal moves.

Activity calls are given as the source filed them. How the source made its calls: active means hit-call score of the fitted dose curve at least 0.9, where 1 is the maximum; inactive means score below 0.9.

Chain of Tumor necrosis factor (Homo sapiens) (P01375 whole entry, looked up): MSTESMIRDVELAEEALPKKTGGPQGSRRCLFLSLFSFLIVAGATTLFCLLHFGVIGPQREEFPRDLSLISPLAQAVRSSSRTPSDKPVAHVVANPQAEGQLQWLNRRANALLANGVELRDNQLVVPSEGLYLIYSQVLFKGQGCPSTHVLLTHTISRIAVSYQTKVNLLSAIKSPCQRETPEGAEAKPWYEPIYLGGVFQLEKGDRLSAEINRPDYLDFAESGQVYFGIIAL
Chain of E-selectin (Homo sapiens) (P16581 whole entry, looked up): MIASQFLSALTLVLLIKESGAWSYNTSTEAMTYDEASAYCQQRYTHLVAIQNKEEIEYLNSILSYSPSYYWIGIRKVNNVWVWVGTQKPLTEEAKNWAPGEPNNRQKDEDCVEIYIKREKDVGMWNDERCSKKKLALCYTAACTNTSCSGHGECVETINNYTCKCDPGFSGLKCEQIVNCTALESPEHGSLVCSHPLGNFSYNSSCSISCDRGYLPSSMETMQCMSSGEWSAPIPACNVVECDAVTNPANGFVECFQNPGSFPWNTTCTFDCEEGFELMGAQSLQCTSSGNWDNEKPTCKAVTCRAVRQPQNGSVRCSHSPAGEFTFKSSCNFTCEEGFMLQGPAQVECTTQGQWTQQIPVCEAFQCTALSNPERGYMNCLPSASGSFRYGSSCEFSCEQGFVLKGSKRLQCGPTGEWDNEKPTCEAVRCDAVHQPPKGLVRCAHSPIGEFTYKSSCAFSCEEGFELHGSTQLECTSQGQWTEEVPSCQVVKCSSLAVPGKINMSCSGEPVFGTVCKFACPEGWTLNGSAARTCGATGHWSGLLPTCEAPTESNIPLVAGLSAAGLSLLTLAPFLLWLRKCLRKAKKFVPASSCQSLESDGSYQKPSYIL

Regarding `Cc1ccc(C(C)C)cc1`, the outcome in assay [1] was “inactive”; in assay [2], “inactive”; in assay [3], “inactive”; in the assay with CD40, CD40 (gene 958) [4], “inactive”; in assay [5], “inactive”; in assay [6] it was “inactive”. The result in [7], in assay [8], in [9], in assay [10], in assay [11] and in assay [12] was inactive. For the same compound, the outcome is “inactive” in assay [13]; “inactive” in assay [14]; “inactive” with CD38, CD38 (gene 952); “inactive” with CD40, CD40 (gene 958) [15]; “inactive” with CD69, CD69 (gene 969); “inactive” in assay [16]. The result in [17] was inactive.

For the compound `CC[C@H](NC(=O)c1cc(F)ccc1NS(=O)(=O)c1cccc2cccnc12)c1ccccc1`, the outcome in assay [1] is “inactive”; in assay [2], “inactive”; in assay [3], “inactive”; in the assay with CD40, CD40 (gene 958) [4] it was “inactive”; in assay [5] it was “inactive”; in [6] it was “inactive”. Moreover, the result in [7], in assay [8], in assay [9], in [11], in [12] and in [13] was inactive. Besides, the outcome in assay [14] was inactive. The AC50 is 8.72 µM (active) in assay [10]; 6.29 µM (active) in the assay with CD40, CD40 (gene 958) [15]; 10.5 µM (active) in the assay with CD69, CD69 (gene 969); 5.84 µM (active) in assay [16]; 4 µM (active) in assay [17].

For `Cc1cccc2ccccc12`, the result in [1], in assay [2], in assay [3], in assay [5], in assay [6] and in [7] was inactive. For the same compound, the result in assay [8], in [9], in assay [10], in assay [11], in [12] and in assay [13] was inactive. Besides, the outcome in assay [14] is “inactive”; with CD38, CD38 (gene 952) it was “inactive”; with CD40, CD40 (gene 958) [15], “inactive”; with CD69, CD69 (gene 969) it was “inactive”; in [16] it was “inactive”; in assay [17], “inactive”.

`CCCCCCCCCC(=O)O`: the outcome in [1], in [2], in assay [3], in assay [5], in [6] and in assay [7] was inactive. The outcome in [8], in assay [9], in assay [10], in assay [11], in assay [12] and in assay [13] was inactive. The outcome in assay [14] is “inactive”; with CD38, CD38 (gene 952), “inactive”; with CD40, CD40 (gene 958) [15] it was “inactive”; with CD69, CD69 (gene 969), “inactive”; in [16], “inactive”; in [17] it was “inactive”.

In the case of `O=C(O)Cn1c(=O)n(Cc2ccc(Br)cc2F)c(=O)c2ccc(Cl)cc21`, the outcome in assay [1], in assay [2], in assay [3], in assay [5], in assay [6] and in [7] was inactive. In addition, the outcome in assay [8] is “inactive”; in [9] it was “inactive”; in assay [11], “inactive”; in [12], “inactive”; in assay [14], “inactive”; with CD40, CD40 (gene 958) [15], “inactive”. Moreover, the outcome with CD69, CD69 (gene 969) was “inactive”; in [16] it was “inactive”; in [17], “inactive”. In addition, the AC50 is 10.5 µM (active) in assay [10] and 1.07 µM (active) in assay [13].

As for `CC(C)(O)c1ccc(CNC(=O)c2cccnc2Oc2ccc3nonc3c2)cc1`, the outcome in assay [1], in [2], in assay [3], in assay [5], in [6] and in assay [7] was inactive. In addition, the result in assay [8], in assay [9], in assay [10], in [11], in [12] and in [14] was inactive. Also, the outcome in the assay with CD40, CD40 (gene 958) [15] was “inactive”; with CD69, CD69 (gene 969), “inactive”; in assay [16], “inactive”. Further, the AC50 in assay [13] is 1.49 µM (active); in assay [17] it was 1.4 µM (active).

On to `CC1=CC(=O)/C(=C(/C)O)C(=O)O1`, for which the AC50 in assay [1] was 0.396 µM (active); in [8], 20 µM (active). Further, the outcome in [2], in assay [3], in assay [5], in [6], in [7] and in assay [9] was inactive. Further, the outcome in [10] is “inactive”; in [11], “inactive”; in assay [12], “inactive”; in [13], “inactive”; in assay [14], “inactive”; with CD40, CD40 (gene 958) [15], “inactive”. Besides, the outcome was “inactive” in the assay with CD69, CD69 (gene 969); “inactive” in assay [16]; “inactive” in assay [17].
